# Laboratory results: ChEMBL document CHEMBL3988442, “University of Dundee, Small-Polar-MMV Screening Library” (2021)
# Hit rate of the full screen: of about 53,000 compounds, about 900 (1.7%) showed an effect of 50% or more. This excerpt belongs to a sample that is enriched for strong results.
# Test system: Mycobacterium tuberculosis
# Assay: Cornell - Phenotypic assay to identify agents that inhibit growth of Mycobacterium tuberculosis
# Type: functional
# Set-up: scale not given: direction of the effect not stated beside the values
# Settings: 10 mM as filed; unlikely as a test dose
row,SMILES,Percent Effect [%]
1,Cc1occc(=O)c1OCC(=O)N1CCN(c2ccccc2)CC1,32.32
2,CCCn1nnnc1COc1ccc(C(=O)OC)cc1,2.105
3,CN1N=C(C(=O)N2CCCCC2)S(=O)(=O)c2ccccc21,-10.66
4,Cc1cc(NS(=O)(=O)c2ccccc2F)ccc1-n1cccc1C(=O)O,63.88
5,Cc1nnc(SCC(=O)c2cc3c(cc2Cl)NC(=O)C3)o1,14.6
6,CC(C)CNC(=O)C[S+]([O-])Cc1csc(C2CCCCC2)n1 (stereo unspecified),18.38
7,CNc1ncc(CN(C)c2nccc(CCC(F)(F)F)n2)cn1,50.32
8,CC(C)c1nn(C)c(N(C)C)c1CNCC(O)COc1ccccc1 (stereo unspecified),51.29
9,Cc1ncc(CN2CCC(c3nc(O)cc(-c4ccsc4)n3)CC2)cn1,21.36
10,Cc1cc(NC(=O)C(C)C)n(-c2nc(C)c(C)c(=O)[nH]2)n1,105.9
11,Cn1cnc(CN2Cc3nccn3CC2c2ccccc2)c1 (stereo unspecified),25.78
12,CCN(Cc1ccc(C(C)C)cc1)C(=O)c1csc(CN(C)C)n1,-18.18
13,COc1ccc(OCc2cc(C(=O)N3CCC(O)CC3)n[nH]2)c(Cl)c1,6.579
14,Cc1c(CN(C)c2cc(C3CCCNC3)ncn2)[nH]c2ccccc12 (stereo unspecified),61.5
15,CCC(=O)Nc1ccc(C(C)Nc2nc3c(cnn3C)c(=O)[nH]2)cc1 (stereo unspecified),16.12
16,COc1ccc2[nH]cc(-c3ccnc(NC4CCCC4)n3)c2c1,104.1
17,Cc1cc(CN2CCN(C(C)c3nc(C(C)C)no3)CC2)no1 (stereo unspecified),-1.591
18,COC(=O)c1ccc(C(=O)NCc2ccc(Br)cc2)cn1,95.13
19,COCCC(=O)N1CCCC([C@@H]2C[C@H](C(F)F)n3ncnc3N2)C1 (stereo partly specified),3.93
20,O=C(NCC1CCCO1)c1cc(-c2ccc3c(c2)CCO3)n[nH]1 (stereo unspecified),-17.9
21,CCOc1ccc(Cl)cc1C1CCCN1.Cl (stereo unspecified),-3.998
22,CCc1n[nH]c(C(=O)NCCn2nccc2C)c1C,-14.26

row,SMILES,Percent Effect [%]
1,COCC1c2nnn(CC3CC3)c2CCN1Cc1ccncc1.O=C(O)C(F)(F)F.O=C(O)C(F)(F)F (stereo unspecified),18.59
2,O=C(c1cccc(-n2cnnc2)c1)N1C[C@@H](O)[C@H](N2CCOCC2)C1,40.33
3,N#Cc1ncn(CCC(=O)Nc2ccccc2F)n1,26.46
4,CCc1ncc2c(n1)CN(Cc1nc(-c3cccs3)no1)CC2,23.26
5,COc1ccc(C(=O)NCCC(N)=O)c(I)c1,-0.6619
6,Cc1cn2c(n1)CCC(NC(=O)CCCn1cncn1)C2 (stereo unspecified),-12.33
7,Cc1ncsc1C(=O)N1CCCC(n2cncn2)C1 (stereo unspecified),-11.33
8,Cc1cccc(NC2CCN(C(=O)Nc3ccc(F)c(F)c3)CC2)n1,108.1
9,O=C(O)C(F)(F)F.O=C(O)C(F)(F)F.O=C1[C@H]2CN(Cc3ccc(F)cc3)C[C@H]2CN1CCN1CCCC1,-24.72
10,CC(CN1CCOCC1)NC(=O)NCc1cccs1 (stereo unspecified),-17.54
11,CC(=O)NCCNC(=O)CCn1c(C)cc2ccccc21,15.36
12,COCCNC(=O)c1sc2ccccc2c1C1CCC(CN)CC1.Cl (stereo unspecified),-3.556
13,CCCS(=O)(=O)N1CC(=O)N(Cc2cccc(OC)c2OC)CC(O)C1 (stereo unspecified),0.4174
14,COc1ccccc1Oc1cncc(C2CCCN(C)C2)n1 (stereo unspecified),10.25
15,CCn1cc(S(=O)(=O)NCC2(N3CCOCC3)CCCCC2)c(C)n1,-12.17
16,CC1CCN(S(=O)(=O)NC(C)Cc2ccco2)CC1 (stereo unspecified),45
17,Cn1cccc1C(=O)N1CCC2(CC1)CN(S(C)(=O)=O)c1ccccc12,9.432
18,COc1ccc(CN2CCC3(CC(C(=O)NCC(C)C)=NO3)C2)cc1 (stereo unspecified),19.34
19,CCCc1cc(=O)[nH]c(-n2nc(-c3cccs3)cc2N)n1,94.38
20,c1ccc2sc(N3CCC4(CCCN4Cc4ncc[nH]4)CC3)nc2c1,60.65
21,COc1ccc(OC)c([C@@H]2N[C@H](c3nccs3)Cc3ccsc32)c1,46.52
22,O=C(NCCCN1CCCC1=O)c1nc(-c2ccc3[nH]ccc3c2)no1,3.66

row,SMILES,Percent Effect [%]
1,CNc1nc(C(=O)NCc2cccnc2N(C)C2CCCCC2)cs1,51.53
2,Fc1ccccc1NCc1nc2n(n1)CCCCC2,6.356
3,O=C(c1ccco1)N1CCO[C@@H]2CN(c3ccccc3)CC[C@@H]2C1,17.14
4,COC(=O)c1cnc(C(=O)N(c2ccc(OC)c(F)c2)C(C)C)cn1,77.94
5,Cc1ccc(-c2noc(C3CCN3C(=O)c3ccc(=O)[nH]n3)n2)s1 (stereo unspecified),58.13
6,Cn1cc(NC(=O)N2CCC(CN3CCCC3)CC2)ccc1=O,1.194
7,COc1ccc(C(=O)NCCNC(=O)c2scnc2Cl)cc1,-54.01
8,O=C(CNc1ccccc1Cl)Nc1cc(-n2cnnn2)ccc1F,22.69
9,COc1cccc(S(=O)(=O)N2CCOC(C)(C(N)=O)C2)c1 (stereo unspecified),8.35
10,COc1ccccc1C1(NCc2c(C)nc3c(C)cccn23)CCCC1.Cl,-17.64
11,Cc1cc(NCc2cccc(C#N)c2)ccc1C(N)=O,38.13
12,Cc1cc(=O)n(CC(=O)Nc2ccc(Cl)cc2)nc1C,13.93
13,O=C(c1cccc2ccnn12)N1CCCC1Cn1cccn1 (stereo unspecified),2.312
14,Cc1csc2c(C3CCN(CCCOc4ccccc4)CC3)nc(C)n12,35.94
15,CC(C)CC(=O)N1Cc2ccccc2CC1C(=O)Nc1nncs1 (stereo unspecified),29.19
16,COCCn1cc(NC(=O)NC(C)Cc2c(F)cccc2F)cn1 (stereo unspecified),-32.72
17,Cc1cnn(C2CN(Cc3nnc(-c4ccccc4Cl)o3)C2)c1,-48.85
18,CCCN1CCCn2nc(CNS(=O)(=O)c3cccc(F)c3)cc2C1,-34.67
19,Cn1ncc2c(N3CCCN(C(=O)c4ccsc4)CC3)ncnc21,16.86
20,c1cc(CN2CCCN(c3ccc4cc[nH]c4n3)CC2)ccn1,-9.703
21,CCN(CC)C(=O)CCc1c(C)nc2cc(O)nn2c1C,7.759
22,CC(=O)Nc1nc(C(=O)NC(C)c2cccnc2)cs1 (stereo unspecified),-20.46
